Measurements: PubChem BioAssay (NCATS)
Where “and” joins values, the source holds several entries; their conditions need not be identical. Equal values may be shown once. Records with an inconclusive call do not appear. Where a structure was tested more than once in an assay, its records may differ in their call. A number with no mark means an inactive call. Calls of active or inactive are those of the source. Calls come from the whole dose curve; as a rule, active = well fitted inhibition curve with a large enough effect; inconclusive = small, poorly fitted or top-dose-only effect; inactive = flat fitted curve, though single readings scatter.

Tested on: KB-3-1
Experiment: Cytotoxic Profiling of Annotated Libraries Using Quantitative High-Throughput Screening (AID 1296008); note: nearly all actives have a fitted effect of over 60% in size
Conditions: Five cell lines viability, CellTiter-Glo ATP luminescence, 48-72 h; max response: hits give low values
Method in brief: (§1)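 Cytotoxicity was measured as CellTiter-Glo ATP luminescence, read after 10 min at room temperature. Compound treatment of the cells lasted 48 or 72 hr at 37 degrees Celsius in a qHTS format.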
% is set by controls: 0 for no effect and ±100 for the full control effect; potency is the fitted concentration of half-maximal effect.

Compound | max response | outcome | Potency
Nc1ccccc1 | -12% | – | –
CC(C)N(CCC(C(N)=O)(c1ccccc1)c1ccccn1)C(C)C (centres undefined) | -6.29% and -10.8% | – | –
C=C(C)[C@H]1CN[C@H](C(=O)O)[C@H]1CC(=O)O | 4.34% | – | –
CN1C(=O)CCS(=O)(=O)C1c1ccc(Cl)cc1 (centres undefined) | -6.09% and -6.07% | – | –
CNC(C)(C)Cc1ccccc1 | 16.1% | – | –
CC1(C)C(C=C(Cl)Cl)C1C(=O)OC(C#N)c1cccc(Oc2ccccc2)c1 (centres undefined) | 2.32% | – | –
O=C1c2ccccc2C(=O)c2ccccc21 | -11.4% | – | –
O=C1c2ccccc2C(=O)C1C(=O)C(c1ccccc1)c1ccccc1 | -7.07% | – | –
C[C@]12CC[C@@H]3c4ccc(OC(=O)N(CCCl)CCCl)cc4CC[C@H]3[C@@H]1CC[C@@H]2OP(=O)(O)O | -0.529% | inactive | –
COC(=O)[C@@H](N)CCCN/C(N)=N/[N+](=O)[O-] | -3.97% | – | –
CCC1(c2ccc(N)cc2)CCC(=O)NC1=O (centres undefined) | 5.24% and 0.522% | – | –
O=C(O)CCCc1ccc(N(CCCl)CCCl)cc1 | 1.55% | inactive | –
NNc1ccccc1 | -8.39% | – | –
CCc1cc2c(s1)-n1c(C)nnc1CN=C2c1ccccc1Cl | -14.4% | – | –
NC(=O)c1cc([N+](=O)[O-])cc([N+](=O)[O-])c1 | -1.64% | – | –
COP(=S)(OC)Oc1cc(Cl)c(Cl)cc1Cl | -14.4% | – | 146 nM (active)
c1ccc(CN2CCNCC2)cc1 | -8.52% | – | –
C[N+]1(CCF)[C@@H]2CC[C@H]1CC(OC(=O)C(O)(c1ccccc1)c1ccccc1)C2 (some centres undefined) | -9.39% | – | –

Compound | max response | outcome | Potency
CCN(CCO)CCn1c(Cc2ccccc2)nc2c1c(=O)n(C)c(=O)n2C | -17.3% | – | –
O=C(O)/C=C\C(=O)O | -5.31% | – | –
CC(C)(C)NCC(O)c1cc(Cl)c(N)c(C(F)(F)F)c1 (centres undefined) | 5.51% | – | –
O=C1OC(c2ccc(O)c(S(=O)(=O)O)c2)(c2ccc(O)c(S(=O)(=O)O)c2)c2c(Br)c(Br)c(Br)c(Br)c21 | 10.3% | – | –
C=CCN1C[C@H](C)N([C@H](c2ccc(C(=O)N(CC)CC)cc2)c2cccc(OC)c2)C[C@H]1C | 2.69% | inactive | –
CCCCCCCCCC(=O)O[C@H]1CC[C@H]2[C@@H]3CCC4=CC(=O)CC[C@@H]4[C@H]3CC[C@]12C | -10.4% | – | –
CCCCCN(C)CCC(O)(P(=O)(O)O)P(=O)(O)O | 1.98% | inactive | –
CC(NC(C)(C)C)C(=O)c1cccc(Cl)c1 (centres undefined) | -3.99% and 2.03% and 8.68% | – | –
O=c1[nH]oc2c1CCNC2 | -7.07% | – | –
CC(=O)OCC1=C(C(=O)O)N2C(=O)[C@@H](N)[C@H]2SC1 | -19.8% | inactive | –
O=P1(N(CCCl)CCCl)NCCCO1 (centres undefined) | 2.64% and 7.08% | – | –
COc1ccc2c3c1O[C@H]1[C@H](O)CC[C@H]4[C@@H](C2)N(C)CC[C@@]341 | -6.57% | – | –
CN1CC[C@]23c4c5ccc(O)c4O[C@H]2[C@@H](O)CC[C@H]3[C@H]1C5 | -2.83% | – | –
COc1cc(OC)c(OC)cc1C=O | -7.6% and -8.54% | – | –
Oc1ccc(Cl)cc1 | -9.29% | – | –
CC(C)c1cccc(C(C)C)c1O | 9.44% | – | –
CNCC(=O)c1ccc(O)c(O)c1 | -7.67% | – | –
CCOC(=O)CC(SP(=S)(OC)OC)C(=O)OCC (centres undefined) | -10.3% and -23.1% | – | –

Tested on: NIH3T3
Experiment: as above
Conditions: Five cell lines viability, CellTiter-Glo ATP luminescence, 48-72 h; max response: hits give low values
Method in brief: as §1

Compound | max response | outcome
Nc1ccccc1 | -0.773% | –
CC(C)N(CCC(C(N)=O)(c1ccccc1)c1ccccn1)C(C)C (centres undefined) | -23.6% and -1.68% | –
C=C(C)[C@H]1CN[C@H](C(=O)O)[C@H]1CC(=O)O | – | inactive
CN1C(=O)CCS(=O)(=O)C1c1ccc(Cl)cc1 (centres undefined) | 2.05% and -20.3% | –
CNC(C)(C)Cc1ccccc1 | 2.82% | –
CC1(C)C(C=C(Cl)Cl)C1C(=O)OC(C#N)c1cccc(Oc2ccccc2)c1 (centres undefined) | – | inactive
O=C1c2ccccc2C(=O)c2ccccc21 | -2.39% | –
O=C1c2ccccc2C(=O)C1C(=O)C(c1ccccc1)c1ccccc1 | -11% | –
C[C@]12CC[C@@H]3c4ccc(OC(=O)N(CCCl)CCCl)cc4CC[C@H]3[C@@H]1CC[C@@H]2OP(=O)(O)O | 2.9% | –
COC(=O)[C@@H](N)CCCN/C(N)=N/[N+](=O)[O-] | 1.98% | –
CCC1(c2ccc(N)cc2)CCC(=O)NC1=O (centres undefined) | 1.87% and -15.6% | –
O=C(O)CCCc1ccc(N(CCCl)CCCl)cc1 | -8.46% and -0.549% | –
NNc1ccccc1 | 4.99% | –
CCc1cc2c(s1)-n1c(C)nnc1CN=C2c1ccccc1Cl | – | inactive
NC(=O)c1cc([N+](=O)[O-])cc([N+](=O)[O-])c1 | 4.48% | –
COP(=S)(OC)Oc1cc(Cl)c(Cl)cc1Cl | -6.48% | –
c1ccc(CN2CCNCC2)cc1 | -5.38% | –
C[N+]1(CCF)[C@@H]2CC[C@H]1CC(OC(=O)C(O)(c1ccccc1)c1ccccc1)C2 (some centres undefined) | – | inactive

Compound | max response | outcome
CCN(CCO)CCn1c(Cc2ccccc2)nc2c1c(=O)n(C)c(=O)n2C | -7.24% | –
O=C(O)/C=C\C(=O)O | -5.56% | –
CC(C)(C)NCC(O)c1cc(Cl)c(N)c(C(F)(F)F)c1 (centres undefined) | – | inactive
O=C1OC(c2ccc(O)c(S(=O)(=O)O)c2)(c2ccc(O)c(S(=O)(=O)O)c2)c2c(Br)c(Br)c(Br)c(Br)c21 | – | inactive
C=CCN1C[C@H](C)N([C@H](c2ccc(C(=O)N(CC)CC)cc2)c2cccc(OC)c2)C[C@H]1C | -0.106% and 4.66% | –
CCCCCCCCCC(=O)O[C@H]1CC[C@H]2[C@@H]3CCC4=CC(=O)CC[C@@H]4[C@H]3CC[C@]12C | -3.4% | –
CCCCCN(C)CCC(O)(P(=O)(O)O)P(=O)(O)O | – | inactive
CC(NC(C)(C)C)C(=O)c1cccc(Cl)c1 (centres undefined) | -22.3% and 1.31% | inactive
O=c1[nH]oc2c1CCNC2 | -9.67% | –
CC(=O)OCC1=C(C(=O)O)N2C(=O)[C@@H](N)[C@H]2SC1 | 1.92% and 4.65% | –
O=P1(N(CCCl)CCCl)NCCCO1 (centres undefined) | -16.8% and -12.6% | –
COc1ccc2c3c1O[C@H]1[C@H](O)CC[C@H]4[C@@H](C2)N(C)CC[C@@]341 | – | inactive
CN1CC[C@]23c4c5ccc(O)c4O[C@H]2[C@@H](O)CC[C@H]3[C@H]1C5 | 0.466% | –
COc1cc(OC)c(OC)cc1C=O | 2.47% and 4.91% | –
Oc1ccc(Cl)cc1 | 0.545% | –
CC(C)c1cccc(C(C)C)c1O | 0.687% | –
CNCC(=O)c1ccc(O)c(O)c1 | -2.19% | –
CCOC(=O)CC(SP(=S)(OC)OC)C(=O)OCC (centres undefined) | -6.65% and 2.23% | –
